Assay results reported in PubChem BioAssay (NCATS).
Records with an inconclusive call do not appear. Calls of active or inactive are those of the source. The call rests on the fitted dose curve; in most records, active means well fitted curve in the direction sought with a large enough effect; inconclusive means small, poorly fitted or top-dose-only effect, or another doubt; inactive means no such curve, though single readings can be large; an effect the other way counts as inactive or inconclusive.

Key:
HACAT = experiment: qHTS assay to identify novel small-molecules to repurpose for Merkel cell carcinoma treatment (AID 1296009); settings: MCC and control cell lines, CellTiter-Glo viability, 72 h; at 44.8 µM (top of the series) unless noted; further: nearly all actives have a fitted effect of over 60% in size
How it was run: (§1)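 Dose-response viability screen; 72 hr exposure at 37 degree celsius; CellTiter-Glo added, 10 min room temperature, luminescence read; RLUs scaled between no-cell and DMSO wells.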

NIH3T3 = experiment: as above; settings: MCC and control cell lines, CellTiter-Glo viability, 72 h; at 44.8 µM (top of the series) unless noted
How it was run: as §1

C33A = experiment: Primary qHTS to identify gynecologic anti-cancer compounds using libraries of approved drugs and bioactive compounds (AID 1345084); settings: Gynecologic cancer cell panel viability, ATPlite luminescence, 48 h; series mostly up to 57.5 µM; further: on the % scale 0 is the no-effect control and ±100 the full control effect; nearly all actives have a fitted effect of over 55% in size
How it was run: (§2)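 Cells, 1,000 per well, plated 16 h, then exposed 48 h at 37 C to compounds. Viability by ATPlite luminescence after 15 min at room temperature.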

CAOV3 = experiment: as above; settings: Gynecologic cancer cell panel viability, ATPlite luminescence, 48 h; series mostly up to 57.5 µM
How it was run: as §2

CASKI = experiment: as above; settings: Gynecologic cancer cell panel viability, ATPlite luminescence, 48 h; series mostly up to 57.5 µM
How it was run: as §2

Es-2 = experiment: as above; settings: Gynecologic cancer cell panel viability, ATPlite luminescence, 48 h; series mostly up to 57.5 µM
How it was run: as §2

HeLa = experiment: as above; settings: Gynecologic cancer cell panel viability, ATPlite luminescence, 48 h; series mostly up to 57.5 µM
How it was run: as §2

Hek293T = experiment: as above; settings: Gynecologic cancer cell panel viability, ATPlite luminescence, 48 h, control line for the selectivity index; series mostly up to 57.5 µM
How it was run: as §2

JEG-3 = experiment: as above; settings: Gynecologic cancer cell panel viability, ATPlite luminescence, 48 h; series mostly up to 57.5 µM
How it was run: as §2

CC(O)C(O)/C=C/C=C/C(=O)O[C@@H]1C=C(C(=O)O)[C@](O)(CO)[C@@]2(C)CCCC(C)(C)[C@H]12 (stereo partly drawn)
inactive: outcome (HACAT) inactive [at 17.4 µM] | outcome (NIH3T3) inactive [at 17.4 µM] | Potency (C33A) | Potency (CAOV3) | outcome (CASKI) | Potency (Es-2) | Potency (HeLa) | Potency (Hek293T) | Potency (JEG-3)

COC(=O)c1c(CC=C(C)C)c(OC2OC(CO)C(O)C(O)C2O)c2ccccc2c1OC1OC(CO)C(O)C(O)C1O (stereo not drawn)
inactive: outcome (HACAT) inactive [at 17.4 µM] | outcome (NIH3T3) inactive [at 17.4 µM] | Potency (C33A) | Potency (CAOV3) | outcome (CASKI) | Potency (Es-2) | Potency (HeLa) | Potency (Hek293T) | Potency (JEG-3)

CC1CC(O)/C=C/C(O)/C=C\C(=O)O1 (stereo not drawn)
inactive: outcome (HACAT) inactive [at 92 µM] | outcome (NIH3T3) inactive [at 92 µM] | Potency (C33A) | Potency (CAOV3) | outcome (CASKI) | Potency (Es-2) | Potency (HeLa) | Potency (Hek293T) | Potency (JEG-3)

O=C(O)c1cccc(C(=O)CCC2OC(n3cnc4c(=O)[nH]cnc43)C(O)C2O)c1 (stereo not drawn)
inactive: outcome (HACAT) inactive [at 17.4 µM] | outcome (NIH3T3) inactive [at 17.4 µM] | Potency (C33A) | Potency (CAOV3) | outcome (CASKI) | Potency (Es-2) | Potency (HeLa) | Potency (Hek293T) | Potency (JEG-3)

CC(C)(Oc1ccc(-c2nc3cc(Cl)ccc3s2)cc1)C(=O)O
inactive: outcome (HACAT) | outcome (NIH3T3)

Cc1ccc(C)c(S(=O)(=O)n2cnc3ccccc32)c1
inactive: outcome (HACAT) | outcome (NIH3T3) | Potency (C33A) | Potency (CAOV3) | outcome (CASKI) | Potency (Es-2) | Potency (HeLa) | Potency (Hek293T) | Potency (JEG-3)

N#Cc1cccc(-c2nc(-c3cccnc3)no2)c1
inactive: outcome (HACAT) inactive [at 17.4 µM] | outcome (NIH3T3) inactive [at 17.4 µM] | Potency (C33A) | Potency (CAOV3) | outcome (CASKI) | Potency (Es-2) | Potency (HeLa) | Potency (Hek293T) | Potency (JEG-3)

C[C@H]1[C@H](C)C[C@@H](C(=O)O)C2CC[C@]3(C)C(=CC[C@@H]4[C@@]5(C)CC[C@H](O)C(C)(C)[C@@H]5CC[C@]43C)[C@@H]21 (stereo partly drawn)
inactive: outcome (HACAT) | outcome (NIH3T3) | Potency (C33A) | Potency (CAOV3) | outcome (CASKI) | Potency (Es-2) | Potency (HeLa) | Potency (Hek293T) | Potency (JEG-3)

COc1cc(C2CC(=O)Nc3c2cc(Br)c2ccccc32)cc(OC)c1OC (stereo not drawn)
inactive: outcome (HACAT) | outcome (NIH3T3) | Potency (C33A) | Potency (CAOV3) | outcome (CASKI) | Potency (Es-2) | Potency (HeLa) | Potency (Hek293T) | Potency (JEG-3)

C[C@@]1(C(=O)O)CCC[C@@]2(C)C3=CC[C@H]4C[C@@]3(CC[C@H]12)CC4(O)CO (stereo partly drawn)
inactive: outcome (HACAT) | outcome (NIH3T3) | Potency (C33A) | Potency (CAOV3) | outcome (CASKI) | Potency (Es-2) | Potency (HeLa) | Potency (Hek293T) | Potency (JEG-3)

Cc1c(Cc2ccc3ccccc3n2)c2cc(F)ccc2n1CC(=O)O
inactive: outcome (HACAT) | outcome (NIH3T3) | Potency (C33A) | Potency (CAOV3) | outcome (CASKI) | Potency (Es-2) | Potency (HeLa) | Potency (Hek293T) | Potency (JEG-3)

C=C1Cc2c(Cl)cc3[nH]c4c5c3c2[C@@]2(O)[C@@H]1C[C@@H]2C(C)(C)O[C@H]5C1CC[C@@]2(O)[C@@]35O[C@@H]3[C@H]3OC(C)(C)[C@H]3O[C@H]5CC[C@]2(C)[C@@]41C (stereo partly drawn)
inactive: outcome (HACAT) inactive [at 17.4 µM] | outcome (NIH3T3) inactive [at 17.4 µM] | Potency (C33A) | Potency (CAOV3) | outcome (CASKI) | Potency (Es-2) | Potency (HeLa) | Potency (Hek293T) | Potency (JEG-3)

CC(=O)OC(C)(C)/C=C/C(=O)[C@](C)(O)C1[C@H](O)C[C@@]2(C)[C@@H]3CC=C4[C@@H](C[C@H](O[C@@H]5O[C@H](CO)[C@@H](O)[C@H](O)[C@H]5O)C(=O)C4(C)C)[C@]3(C)C(=O)C[C@]12C (stereo partly drawn)
inactive: outcome (HACAT) inactive [at 17.4 µM] | outcome (NIH3T3) inactive [at 17.4 µM] | Potency (C33A) | Potency (CAOV3) | outcome (CASKI) | Potency (Es-2) | Potency (HeLa) | Potency (Hek293T) | Potency (JEG-3)

C=C[C@]1(C)C[C@@H](OC(=O)CSC2C[C@H]3CC[C@@H](C2)N3C)[C@]2(C)[C@H](C)CC[C@]3(CCC(=O)[C@H]32)[C@@H](C)[C@@H]1O (stereo partly drawn)
inactive: outcome (HACAT) | outcome (NIH3T3) | Potency (C33A) | Potency (CAOV3) | outcome (CASKI) | Potency (Es-2) | Potency (HeLa) | Potency (Hek293T) | Potency (JEG-3)

CC1(C)CC[C@]2(C(=O)O[C@@H]3O[C@H](CO)[C@@H](O)[C@H](O)[C@H]3O)CC[C@]3(C)C(=CCC4[C@@]5(C)CC[C@H](O[C@H]6O[C@H](CO)[C@@H](O)[C@H](O[C@@H]7O[C@H](CO)[C@@H](O)[C@H](O)[C@H]7O)[C@H]6O)C(C)(C)C5CC[C@]43C)[C@@H]2C1 (stereo partly drawn)
inactive: outcome (HACAT) inactive [at 9.27 µM] | outcome (NIH3T3) inactive [at 9.27 µM] | activity change, negative = cytotoxicity (C33A) 0.319% [at 11.6 µM] | activity change, negative = cytotoxicity (CAOV3) 1.94% [at 11.6 µM] | activity change, negative = cytotoxicity (CASKI) -7.8% [at 11.6 µM] | activity change, negative = cytotoxicity (Es-2) -1.42% [at 11.6 µM] | activity change, negative = cytotoxicity (HeLa) 11.5% [at 11.6 µM] | activity change, negative = cytotoxicity (Hek293T) 5.32% [at 11.6 µM] | activity change, negative = cytotoxicity (JEG-3) -9.09% [at 11.6 µM]
